The whole screen tested about 13,000 compounds, of which about 3,200 (25%) showed an effect of 50% or more. The list shows a part of the results.
The compounds below were run on P. falciparum stage V gametocytes. Details: 48 h, 5 µM; inhibitor.
Parameters: BacTiter-Glo ATP luminescence viability of purified stage V gametocytes in 384-well plates, per cent inhibition versus DMSO

Row | SMILES | % Inhibition
1 | CCNc1cc(C)nc(Nc2ccccc2)n1 [TCMDC-134006] | 18.88%
2 | CN1CCCN(Cc2cccc(-c3cccc(NC(=O)c4cccc(Cl)c4)c3)c2)CC1 [TCMDC-132657] | -0.3892%
3 | O=S(=O)(c1ccc2ccccc2c1)N1CCCN(Cc2ccc(OCCCN3CCCCC3)cc2)CC1 [TCMDC-141721] | 52.58%
4 | COc1cccc(C23N=C(Nc4nc5ccccc5[nH]4)NC2(c2cccc(OC)c2)NC(Nc2nc4ccccc4[nH]2)=N3)c1 (stereo not drawn) [TCMDC-139087] | 19.76%
5 | COc1c(CN2CCCC2)cccc1-c1cc2c(-c3ccc(C(=O)O)c(C(C)C)c3)ccnc2[nH]1 [TCMDC-135050] | 69.12%
6 | CCOC(=O)/C(=N\OC(C(=O)OC(C)(C)C)c1ccccc1)c1csc(NC(c2ccccc2)(c2ccccc2)c2ccccc2)n1 (stereo not shown) [TCMDC-131980] | 21.22%
7 | O=C(NCc1ccc(F)cc1)Nc1ccc(-c2cccc(-c3nc4ccc(C(F)(F)F)cc4[nH]3)c2)cc1 [TCMDC-133298] | -50.83%
8 | Cc1cccc2[nH]c(-c3cccc(-c4cccc(NC(=O)Nc5ccccc5)c4)c3)nc12 [TCMDC-133152] | -23.55%
9 | COc1ccc2nc(C)cc(NN=Cc3ccccc3[N+](=O)[O-])c2c1 [TCMDC-142087] | 48.43%
10 | Cc1nnsc1C(=O)Nc1cccc(-c2csc(-c3nc4ccccc4[nH]3)c2)c1 [TCMDC-132394] | 19.6%
11 | COCCNCC(O)Cn1c2ccc(Cl)cc2c2cc(Cl)ccc21 (stereo not shown) [TCMDC-123535] | 54.28%
12 | Cn1c(/C=C/C(=O)NC2CCC(CCN3CCc4ccc(C#N)cc4CC3)CC2)cc2ccccc21 (stereo not drawn) [TCMDC-139683] | -68.7%
13 | CN1CCN(Cc2ccc(-c3ccc4c(Nc5ccc(Oc6ccccn6)cc5)ccnc4c3)o2)CC1 [TCMDC-138420] | 73.84%
14 | COc1ccc(C(=O)N2CCC3(CC2)C(=O)N(CC(=O)NCC2CCCCC2)CN3c2ccccc2)cc1 [TCMDC-125171] | 3.565%
15 | COc1ccc(-c2ccc(NC(=O)c3ccc(Cl)cc3)cc2)cc1CN1CCC(O)CC1 [TCMDC-133337] | 0.3946%
16 | Brc1ccccc1CNc1ccnc(NCCn2ccnc2)n1 [TCMDC-134666] | 85.3%
17 | CC(Cc1ccc(OCCCCOc2ccccc2)cc1)NCCCN1CCOCC1 (stereo not shown) [TCMDC-140018] | 107.6%
18 | COc1cccc(CNC[C@@H](O)[C@H](Cc2ccccc2)NC(=O)c2cc(C(C)C)cc(N3CCCC3=O)c2)c1 [TCMDC-134130] | 14.96%
19 | CCn1c(SCc2ccc(F)cc2)nc2sc3c(c2c1=O)CCN(C)C3 [TCMDC-124551] | 44.44%
20 | O=C(Nc1ccccc1Oc1ccccc1)NC1CCN(c2ccnc3cc(Cl)ccc23)C1 (stereo not drawn) [TCMDC-133401] | -4.379%
21 | O=C(C=Cc1ccc(Cl)c(Cl)c1)NCCCCCN1CCC(CCCNS(=O)(=O)c2cccc(C(F)(F)F)c2)CC1 [TCMDC-139591] | 107.6%
22 | CC(C(=O)OCCOCn1cnc2c(=O)[nH]c(N)nc21)N(C)C(=O)OC(C)(C)C (stereo not shown) [TCMDC-137343] | 21.46%
23 | CO/C(=C\C=C\c1cc2cc(Cl)c(Cl)cc2[nH]1)C(=O)N[C@H]1CN2CCC1CC2 [TCMDC-139095] | -57.18%

Row | SMILES | % Inhibition
24 | CC1(C)N=C(N)N=C(N)N1OCCCCON1C(N)=NC(N)=NC1(C)C [TCMDC-131630] | 2.586%
25 | Cc1ccc2nc(-c3ccc(C=CC(=O)NC4CCN(Cc5ccccc5)CC4)cc3)[nH]c2c1 [TCMDC-140401] | 2.225%
26 | Cc1ccc(O)cc1Nc1ccnc2ccc(-c3csc(CNCCN4CCOCC4)n3)cc12 [TCMDC-138419] | 24.32%
27 | CC(C)CC(=O)NC1CCN(Cc2c(-c3cccs3)nc3ccccc3c2C(=O)N[C@@H](C)C2CCCCC2)CC1 [TCMDC-141791] | -23.57%
28 | O=C(Nc1ccc(Cl)c(C(F)(F)F)c1)Nc1ccc(Cl)c(C(F)(F)F)c1 [TCMDC-137559] | -42.31%
29 | O=c1cc(NCCCNCc2scc(I)c2I)[nH]c2ccccc12 [TCMDC-140908] | -12.68%
30 | O=C(Nc1nc2cc(S(=O)(=O)NCc3ccc(Cl)c(Cl)c3)ccc2n1CCCN1CCCC1)c1ccc(Cl)cc1 [TCMDC-141622] | 64.1%
31 | COc1ccc(N2CCN(CCCCNC(=O)c3ccc(NC(=O)c4ccc(OC(F)(F)F)cc4)cc3)CC2)c(OC)c1 [TCMDC-138149] | -10.77%
32 | COc1ccc(CN2CCCC(C(=O)c3ccc(C(F)(F)F)cc3)C2)c(O)c1 (stereo not shown) [TCMDC-124631] | 43.69%
33 | CCOc1ccc(-c2nonc2NC(=O)c2cccs2)cc1OCC [TCMDC-125207] | 83.06%
34 | O=C(Nc1ccc(Cn2ncc(N3CCCNCC3)c(Cl)c2=O)cc1)Nc1cc(Cl)cc(Cl)c1 [TCMDC-133326] | -9.301%
35 | CC(=O)Nc1ccc(C(=O)NC2CCN(c3ccnc4cc(Cl)ccc34)CC2)cc1 [TCMDC-133572] | 1.937%
36 | Cc1noc(NC(=O)c2sc3ccccc3c2O)c1C [TCMDC-124523] | 7.208%
37 | NS(=O)(=O)c1cccc(N=Cc2c(O)[nH]c3ccc(S(=O)(=O)Cc4c(Cl)cccc4Cl)cc23)c1 [TCMDC-135947] | 101.9%
38 | CN(C)CCOc1cc(NC(=O)Nc2ccc(-c3ccncc3)c3ccccc23)ccc1I [TCMDC-139118] | 23.38%
39 | O=C(NCCc1ccccc1)N(Cc1ccccc1-c1cccc(CNC2CCCC2)c1)C1CCN(Cc2ccccc2)CC1 [TCMDC-140612] | 64.34%
40 | NC(N)=Nc1nc(-c2ccc(NCc3ccc(CNc4cccc(-c5csc(N=C(N)N)n5)c4)cc3)cc2)cs1 [TCMDC-140699] | 83.03%
41 | O=C(Nc1cccc(-c2nn3ncccc3c2-c2ccnc(Nc3cccc(-c4cnco4)c3)n2)c1)c1c(F)cccc1F [TCMDC-135550] | -49.22%
42 | COc1cc(C(F)(F)F)cc2[nH]c(CNCCCNc3nc4ccccc4[nH]3)cc12 [TCMDC-140013] | 19.83%
43 | CCCCCCCn1c2c(c(=N)c3c1CCC3)CCCC2 [TCMDC-125606] | 41.76%
44 | O=C(C1CCCCC1)N1CCOC(CCN2CCC(c3ccccc3)CC2)(c2ccc(Cl)c(Cl)c2)C1 (stereo not shown) [TCMDC-135329] | -33.1%
45 | Cc1cccc2[nH]c(-c3cccc(-c4ccc(NC(=O)c5cnc[nH]5)cc4)c3)nc12 [TCMDC-136937] | 92.2%
46 | CCOC(=O)c1c[nH]c2c(sc3cc(OC)ccc32)c1=O [TCMDC-137190] | 2.888%

Row | SMILES | % Inhibition
47 | O=C(Nc1ccccc1)Nc1cccc(-c2ccc(-c3nc4ccc(C(F)(F)F)cc4[nH]3)cc2)c1 [TCMDC-133151] | -20.54%
48 | CN1CCN(CCCN(Cc2ccc(-c3cccc(CNCc4ccc5c(c4)OCO5)c3)cc2)C(=O)NC2CCCCC2)CC1 [TCMDC-140642] | 56.14%
49 | CCOc1cc(C(=O)NC2CC(C)(C)NC(C)(C)C2)ccc1-c1nc2ccc(Cl)cc2[nH]1 [TCMDC-140404] | 39.53%
50 | COc1cccc(C(=O)Nc2nonc2-c2ccc(OC)c(OC)c2)c1 [TCMDC-125403] | 43.85%
51 | O=c1cc(NCCCNCc2scc3c(Cl)cc(C(F)(F)F)nc23)[nH]c2ccccc12 [TCMDC-141146] | 31.07%
52 | CN1CCCN(c2ccnc3cc4c(cc23)N(C(=O)c2ccc(Cl)c(Cl)c2)CC4)CC1 [TCMDC-140242] | 99.6%
53 | CCN(CC)c1ccc(-c2nc3ncc(Cl)cc3[nH]2)cc1 [TCMDC-125094] | 7.94%
54 | O=C(NC1CCCCN(Cc2ccccc2O)C1)c1ccc(Cl)c(Cl)c1 (stereo not shown) [TCMDC-141736] | -19.06%
55 | COc1cc2c(cc1C(F)(F)F)N(C(=O)Nc1ccc(Br)cn1)CC2 [TCMDC-139015] | -19.75%
56 | OC(CNC1CCCCC1)Cn1c2ccc(I)cc2c2cc(I)ccc21 (stereo not shown) [TCMDC-124074] | 101.6%
57 | COc1ccc(C2CC(c3cccs3)=NN2C(=O)CNc2cccc(C#N)c2)cc1OC (stereo not drawn) [TCMDC-125050] | -31.46%
58 | Cc1ccc(C(=O)Nc2cccc(-c3ccc(N4CCN(C)CC4)nn3)c2)cc1[N+](=O)[O-] [TCMDC-124931] | 60.61%
59 | CC(C)(C)c1nn(-c2ccccc2)c2[nH]c(=O)c(CNCCc3ccccc3)cc12 [TCMDC-125381] | 14.37%
60 | O=C(Nc1ccc(-c2nc3ccccc3[nH]2)cc1)c1ccc(S(=O)(=O)N2CCc3ccccc32)cc1 [TCMDC-125713] | -13.88%
61 | Cc1cc(N/N=C/c2cccc([N+](=O)[O-])c2)c2ccccc2n1 [TCMDC-123977] | 89.22%
62 | CC(C)(C)c1ccc(CN2CCCCC(NC(=O)c3cc(-c4ccccc4Cl)cs3)C2)cc1 (stereo not shown) [TCMDC-134467] | -60.63%
63 | COc1ccc2nccc([C@@H](O)CN3CCC(NCCOc4c(C)cccc4F)CC3)c2c1 [TCMDC-140657] | 37.85%
64 | COc1cc2c(cc1S(=O)(=O)c1ccc(NC(=O)c3cccc(C(F)(F)F)c3)cc1)CCN(C)CC2 [TCMDC-133791] | -4.764%
65 | NC1CCN(Cc2ccc(-c3cccc(-c4nc5ccccc5[nH]4)c3)cc2)C1 (stereo not shown) [TCMDC-133879] | 58.35%
66 | CCN(CC)CCNc1c2ccc(Cl)cc2nc2ccc(OC)nc12 [TCMDC-137937] | -10.21%
67 | Nc1nc(N)c2c(ccc3c2ccn3C2C=CCCC2)n1 (stereo not shown) [TCMDC-137861] | 26.32%

Source: paper PMC4552634, “A New Set of Chemical Starting Points with Plasmodium falciparum Transmission-Blocking Potential for Antimalarial Drug Discovery” (PLoS ONE, 2015)
